Results taken from PubChem BioAssay (NCI).
The panel holds about 83,000 compounds, 20% with a hit somewhere; the sample as a whole holds those more often.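 Step 1: grow cells in 96-well plates. Step 2: add test compound at a single concentration. Step 3: incubate 48 h. Step 4: record percent growth.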 The source made the active and inactive calls. How the source made its calls: active means growth percent below 10; inactive means the rest.

System: NCI-H460 lung
Experiment: NCI-60 one-dose screen, 48 h (100 = growth as untreated, 0 = no growth, -100 = all killed)
Settings: 10 µM unless noted

SMILES | growth
CCOC(=O)c1cc(C(=O)c2cc(OC)cc(OC)c2)n2ncccc12 | 14.7% (inactive)
CO[C@H]1/C=C/O[C@@]2(C)Oc3c(C)c(O)c4c(O)c(c5c(nc6cc(C)ccn65)c4c3C2=O)NC(=O)/C(C)=C\C=C\[C@H](C)[C@H](O)[C@@H](C)C(O)[C@@H](C)[C@H](OC(C)=O)[C@@H]1C (stereo partly drawn) | 114% (inactive)
CN1CCN(Cn2nc(-c3cc(Cl)cc(Cl)c3Cl)oc2=S)CC1 | 102% (inactive)
COC1=C(OC)C(=O)C(CCCCCCCCCCO)=C(C)C1=O | 98.8% (inactive)
COCCn1cc(-c2nc(-c3cc4cccnc4n3C)cs2)c2cc(OC)ccc21 | 19.2% (inactive)
O=C(/C=C/c1ccc(Cl)cc1)c1ccc(-n2cc(CN3CCN(c4cc5c(cc4F)c(=O)c(C(=O)O)cn5C4CC4)CC3)nn2)cc1 | 82.2% (inactive)
Cc1ccc(S(=O)(=O)c2nc(-c3ccccc3)oc2S(C)=O)cc1 (stereo not drawn) | 73.1% (inactive)
CNC(=O)c1cc(Oc2ccc3nc(NC(=O)Nc4ccc(F)cc4F)sc3c2)ccn1 | 63% (inactive)
CCCCN(CCC#N)C(N)=O | 108% (inactive)
COc1cccc(/C=C2\CCc3ccccc3C2=O)c1 | 96.6% (inactive)
C#Cc1c(I)n(C2OC(CO[Si](C)(C)C(C)(C)C)C3OC(C)(C)OC32)c(=O)[nH]c1=O (stereo not drawn) | 114% (inactive)
COc1cc(/C=C2\C(=O)N(CCOc3cc(O)c4c(=O)cc(-c5ccccc5)oc4c3)c3ccccc32)cc(OC)c1O | 66.1% (inactive)
O=C1c2ccccc2-c2c1c1ccncc1c(=O)n2CCCn1ccnc1 | 21.8% (inactive)
